From the supplement of paper PMC10849652
Of roughly 8,800 targets only a part is listed; those with a hit were picked by preference. About 0.5% of all pairs of compound and target were hits.

Assays:
Test in all cases: log2 fold change, soluble protein after heating vs DMSO (PISA); higher = thermal stabilisation; K562 lysate, 10 uM; active = over 0.2 and 3.5 SD of the protein, either way, in both replicates (recomputed)
erlotinib = compound: C#Cc1cccc(Nc2ncnc3cc(OCCOC)c(OCCOC)cc23)c1 [erlotinib]
Procedure, shortened: (§1)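 Quantification was by TMTpro 16plex LC-MS/MS with equalised channel sums, applied to the supernatant after 21,000xg for 90 min. Samples were crude K562 extract at 1 mg/mL protein in PBS pH 7.4 with 1 mM MgCl2, treated with 10 μM compound for 30 min, heated for 3 min across 48°C-58°C, pooled and brought to 0.5% NP-40 at 4°C. Values are log-two fold changes in thermal stability relative to solvent controls, from duplicates.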

[1] = compound: C/C(=N\NC(=O)C1=CC(=CC=C1)S(=O)(=O)N2CCOCC2)/C3=C(C=CC(=C3)Cl)O
Procedure, shortened: as §1

[2] = compound: C1=CC(=CC=C1C2=NC3=C(N2)C=C(C=C3)C(=O)N)OC4=CC=C(C=C4)Cl
Procedure, shortened: as §1

[3] = compound: C1=CC2=C(C=CC(=C2)/C=C\3/C(=O)NC(=NCC4=CC=CS4)S3)N=C1
Procedure, shortened: as §1

[4] = compound: C1=CC2=NC=CN=C2C=C1/C=C/3\C(=O)NC(=O)S3
Procedure, shortened: as §1

[5] = compound: C1=CC=C(C=C1)C2=NC(=C(N2)C3=CC=NC=C3)C4=CC(=C(C=C4)Cl)O
Procedure, shortened: as §1

[6] = compound: C1=CC=C2C(=C1)C3=NNC4=CC=CC(=C43)C2=O
Procedure, shortened: as §1

[7] = compound: C1CCN(C1)C(=O)NC2=CC=CC(=C2)NC3=NC=C(C(=N3)NCCC4=CN=CN4)Br
Procedure, shortened: as §1

[8] = compound: C1CN(CCC1(CC2=CC=C(C=C2)Cl)N)C3=NC=NC4=C3C=CN4
Procedure, shortened: as §1

IRAK-1-4 Inhibitor I = compound: C1COCCN1CCN2C3=CC=CC=C3N=C2NC(=O)C4=CC(=CC=C4)[N+](=O)[O-] [IRAK-1-4 Inhibitor I]
Procedure, shortened: as §1

ibrutinib = compound: C=CC(=O)N1CCC[C@@H](n2nc(-c3ccc(Oc4ccccc4)cc3)c3c(N)ncnc32)C1 [ibrutinib]
Procedure, shortened: as §1

[9] = compound: CC(=O)c1cnc2ccc(-c3cc(Cl)c(O)c(Cl)c3)nc2c1N[C@H]1CC[C@H](CN(C)C)CC1
Procedure, shortened: as §1

ralimetinib = compound: CC(C)(C)Cn1c(N)nc2ccc(-c3[nH]c(C(C)(C)C)nc3-c3ccc(F)cc3)nc21 [ralimetinib]
Procedure, shortened: as §1

[10] = compound: CC(C)(O)CC(=O)NCCn1ccc2ncnc(Nc3ccc(Oc4cccc(C(F)(F)F)c4)c(Cl)c3)c21
Procedure, shortened: as §1

[11] = compound: CC(C)C1=C2N=C(C=C(N2N=C1)NCC3=CC=CC=C3)NCCCCCCN
Procedure, shortened: as §1

[12] = compound: CC1=C(C(CC(=O)N1)C2=CC=C(C=C2)C(F)(F)F)C(=O)NC3=C(C=C4C(=C3)C=NN4)F
Procedure, shortened: as §1

[13] = compound: CC1=C(C2=C(C=C1)C(=O)C3=CC=CC=C3N2CCCN)C
Procedure, shortened: as §1

[14] = compound: CC1=C(C=C(C=C1)NC(=O)C2=CC(=CC=C2)C(C)(C)C#N)NC3=CC4=C(C=C3)N=CN(C4=O)C
Procedure, shortened: as §1

[15] = compound: CC1=C(C=C(C=C1)NC(=O)C2=CC(=CC=C2)N(C)C)NC(=O)C3=CC=C(C=C3)O
Procedure, shortened: as §1

[16] = compound: CC1=CC=C(C=C1)SC2=C3C=C(SC3=CN=C2)C(=O)N
Procedure, shortened: as §1

Measured: log2 fold change

PUS1 (UniProt Q9Y606)
inactive: erlotinib 0.033 | [1] -0.174 | [2] 0.007 | [3] 0.01 | [4] 0.024 | [5] 0.005 | [6] -0.06 | [7] 0.016 | [8] -0.021 | IRAK-1-4 Inhibitor I 0.004 | ibrutinib 0.006 | [9] 0.004 | ralimetinib 0.013 | [10] -0.006 | [11] 0.005 | [12] -0.009 | [13] -0.032 | [14] 0.028 | [15] 0.031 | [16] -0.021

PHKB isoform 3 (UniProt Q93100)
Chain of UniProt Q93100 (Q93100 whole entry, looked up): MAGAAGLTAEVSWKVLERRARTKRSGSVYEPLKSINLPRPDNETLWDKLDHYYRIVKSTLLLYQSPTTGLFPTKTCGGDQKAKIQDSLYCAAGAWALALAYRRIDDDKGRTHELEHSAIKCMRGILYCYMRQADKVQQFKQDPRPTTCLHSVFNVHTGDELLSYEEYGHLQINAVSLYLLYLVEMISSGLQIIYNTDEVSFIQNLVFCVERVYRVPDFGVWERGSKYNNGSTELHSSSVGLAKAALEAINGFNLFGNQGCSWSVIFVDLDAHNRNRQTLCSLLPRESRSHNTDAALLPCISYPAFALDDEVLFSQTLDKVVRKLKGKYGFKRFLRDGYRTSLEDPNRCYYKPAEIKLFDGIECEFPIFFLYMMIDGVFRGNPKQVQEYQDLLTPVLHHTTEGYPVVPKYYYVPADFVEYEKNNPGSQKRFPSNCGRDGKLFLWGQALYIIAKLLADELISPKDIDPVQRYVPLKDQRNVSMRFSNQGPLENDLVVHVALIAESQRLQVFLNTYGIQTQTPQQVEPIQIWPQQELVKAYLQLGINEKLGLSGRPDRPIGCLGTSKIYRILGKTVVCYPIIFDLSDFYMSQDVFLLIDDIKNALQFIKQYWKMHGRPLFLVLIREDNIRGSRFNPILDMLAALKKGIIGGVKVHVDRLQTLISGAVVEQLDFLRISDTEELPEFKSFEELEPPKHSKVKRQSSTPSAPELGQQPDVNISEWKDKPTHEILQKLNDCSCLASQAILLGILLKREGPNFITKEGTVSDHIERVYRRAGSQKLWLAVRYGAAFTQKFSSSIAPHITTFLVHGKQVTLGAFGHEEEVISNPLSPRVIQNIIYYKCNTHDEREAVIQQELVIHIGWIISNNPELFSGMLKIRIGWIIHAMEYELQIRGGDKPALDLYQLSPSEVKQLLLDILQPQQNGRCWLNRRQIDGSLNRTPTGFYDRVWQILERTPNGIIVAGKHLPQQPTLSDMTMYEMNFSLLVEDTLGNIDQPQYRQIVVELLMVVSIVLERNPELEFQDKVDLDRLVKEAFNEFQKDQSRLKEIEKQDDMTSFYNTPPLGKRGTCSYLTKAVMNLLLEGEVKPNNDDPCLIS
inactive: erlotinib -0.053 | [1] -0.049 | [2] 0 | [3] 0.044 | [4] 0.082 | [5] 0.036 | [6] 0.142 | [7] 0.038 | [8] 0.01 | IRAK-1-4 Inhibitor I 0.006 | ibrutinib -0.004 | [9] 0.071 | ralimetinib 0.008 | [10] -0.052 | [11] -0.003 | [12] 0.008 | [13] -0.069 | [14] -0.019 | [15] 0.022 | [16] -0.049

PWP1 (UniProt Q13610)
inactive: erlotinib -0.02 | [1] -0.025 | [2] 0.045 | [3] 0.057 | [4] 0.007 | [5] 0 | [6] 0.031 | [7] 0.008 | [8] -0.032 | IRAK-1-4 Inhibitor I 0.005 | ibrutinib 0.022 | [9] -0.017 | ralimetinib 0.012 | [10] -0.011 | [11] -0.02 | [12] -0.053 | [13] -0.025 | [14] -0.009 | [15] 0.032 | [16] -0.001

POMP (UniProt Q9Y244)
Chain of UniProt Q9Y244 (Q9Y244 whole entry, looked up): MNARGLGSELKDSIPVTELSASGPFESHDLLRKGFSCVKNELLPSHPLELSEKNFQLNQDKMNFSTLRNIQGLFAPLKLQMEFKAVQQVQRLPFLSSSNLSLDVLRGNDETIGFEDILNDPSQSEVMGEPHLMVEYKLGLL
inactive: erlotinib 0.058 | [1] -0.022 | [2] -0.001 | [3] 0.05 | [4] -0.003 | [5] -0.024 | [6] -0.08 | [7] -0.099 | [8] 0.048 | IRAK-1-4 Inhibitor I -0.023 | ibrutinib -0.025 | [9] -0.043 | ralimetinib -0.001 | [10] -0.033 | [11] -0.013 | [12] 0.016 | [13] -0.09 | [14] 0.048 | [15] 0.027 | [16] -0.001

POC5 (UniProt Q8NA72)
inactive: erlotinib -0.022 | [1] -0.083 | [2] -0.01 | [3] 0.069 | [4] -0.025 | [5] 0.039 | [6] -0.144 | [7] 0.045 | [8] 0.043 | IRAK-1-4 Inhibitor I 0.069 | ibrutinib 0.013 | [9] -0.063 | ralimetinib 0.062 | [10] -0.029 | [11] 0.101 | [12] 0.015 | [13] 0.026 | [14] -0.015 | [15] 0 | [16] -0.02

PKP3 isoform 2 (UniProt Q9Y446)
inactive: erlotinib 0.063 | [1] -0.011 | [2] 0.042 | [3] 0.009 | [4] 0.006 | [5] -0.011 | [6] -0.02 | [7] -0.011 | [8] -0.013 | IRAK-1-4 Inhibitor I 0.015 | ibrutinib 0.005 | [9] -0.022 | ralimetinib -0.028 | [10] 0.009 | [11] -0.006 | [12] 0.014 | [13] 0.021 | [14] 0.004 | [15] -0.019 | [16] 0.052

PRKDC (UniProt P78527)
inactive: erlotinib 0.021 | [1] -0.064 | [2] -0.029 | [3] 0.135 | [5] 0.037 | [6] 0.068 | [7] 0.122 | [8] -0.041 | IRAK-1-4 Inhibitor I 0.02 | ibrutinib 0.096 | [9] 0.318 | ralimetinib 0.033 | [10] 0.01 | [11] -0.014 | [12] -0.021 | [13] 0.031 | [14] -0.057 | [15] 0.038 | [16] -0.01
active: [4] 0.927

PCIF1 (UniProt Q9H4Z3)
Chain of UniProt Q9H4Z3 (Q9H4Z3 whole entry, looked up): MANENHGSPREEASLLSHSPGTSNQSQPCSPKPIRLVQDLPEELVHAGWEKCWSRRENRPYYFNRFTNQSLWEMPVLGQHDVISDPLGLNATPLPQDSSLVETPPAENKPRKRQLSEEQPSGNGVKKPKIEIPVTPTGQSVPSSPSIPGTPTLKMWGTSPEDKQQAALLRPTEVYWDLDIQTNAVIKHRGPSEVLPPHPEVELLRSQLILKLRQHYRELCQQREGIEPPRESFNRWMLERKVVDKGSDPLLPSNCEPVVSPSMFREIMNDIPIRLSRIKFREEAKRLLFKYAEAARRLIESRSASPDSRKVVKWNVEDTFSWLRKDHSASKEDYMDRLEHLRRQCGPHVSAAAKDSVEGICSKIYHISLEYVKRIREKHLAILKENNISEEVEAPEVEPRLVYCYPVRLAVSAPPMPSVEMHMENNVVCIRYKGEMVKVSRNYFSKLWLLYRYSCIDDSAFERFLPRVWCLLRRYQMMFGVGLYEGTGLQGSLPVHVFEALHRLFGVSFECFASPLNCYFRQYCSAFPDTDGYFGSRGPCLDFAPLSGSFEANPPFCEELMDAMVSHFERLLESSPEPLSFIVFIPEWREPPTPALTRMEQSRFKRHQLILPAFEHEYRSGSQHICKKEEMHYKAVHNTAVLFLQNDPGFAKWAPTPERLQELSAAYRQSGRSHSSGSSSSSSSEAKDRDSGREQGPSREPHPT
inactive: erlotinib -0.011 | [1] 0.067 | [2] -0.008 | [3] 0.042 | [4] 0.102 | [5] -0.015 | [6] 0.014 | [7] -0.011 | [8] -0.033 | IRAK-1-4 Inhibitor I -0.041 | ibrutinib 0.019 | [9] 0.019 | ralimetinib 0.091 | [10] 0.017 | [11] 0 | [12] 0.002 | [13] 0.037 | [14] -0.033 | [15] 0.025 | [16] -0.029

PIP4K2A (UniProt P48426)
Chain of UniProt P48426 (P48426 whole entry, looked up): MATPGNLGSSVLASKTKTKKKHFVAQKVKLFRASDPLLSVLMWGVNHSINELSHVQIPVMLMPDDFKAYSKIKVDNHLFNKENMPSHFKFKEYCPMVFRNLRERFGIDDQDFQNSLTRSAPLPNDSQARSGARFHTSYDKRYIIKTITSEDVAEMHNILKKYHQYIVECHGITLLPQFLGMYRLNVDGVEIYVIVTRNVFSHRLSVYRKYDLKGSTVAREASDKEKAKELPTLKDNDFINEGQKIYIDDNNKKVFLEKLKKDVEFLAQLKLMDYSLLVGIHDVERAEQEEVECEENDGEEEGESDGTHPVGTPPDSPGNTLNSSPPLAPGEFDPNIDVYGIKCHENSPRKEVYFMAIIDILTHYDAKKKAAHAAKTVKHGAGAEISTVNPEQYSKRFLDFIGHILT
active: [1] -0.239
inactive: erlotinib -0.04 | [2] 0.032 | [3] 0.001 | [4] 0.225 | [5] 0.135 | [6] 0.105 | [7] 0.103 | [8] -0.006 | IRAK-1-4 Inhibitor I -0.007 | ibrutinib -0.052 | [9] 0.086 | ralimetinib 0.032 | [10] -0.053 | [11] -0.043 | [12] -0.017 | [13] -0.019 | [14] -0.002 | [15] -0.028 | [16] -0.026

PMPCA (UniProt Q10713)
inactive: erlotinib -0.034 | [1] -0.012 | [2] 0.073 | [3] 0.008 | [4] -0.006 | [5] 0.043 | [6] -0.014 | [7] -0.026 | [8] -0.012 | IRAK-1-4 Inhibitor I 0.007 | ibrutinib -0.052 | [9] -0.023 | ralimetinib 0.006 | [10] -0.038 | [11] -0.047 | [12] -0.043 | [13] -0.041 | [14] 0.033 | [15] -0.036 | [16] 0.015

PUM1 isoform 3 (UniProt Q14671)
Chain of UniProt Q14671 (Q14671 whole entry, looked up): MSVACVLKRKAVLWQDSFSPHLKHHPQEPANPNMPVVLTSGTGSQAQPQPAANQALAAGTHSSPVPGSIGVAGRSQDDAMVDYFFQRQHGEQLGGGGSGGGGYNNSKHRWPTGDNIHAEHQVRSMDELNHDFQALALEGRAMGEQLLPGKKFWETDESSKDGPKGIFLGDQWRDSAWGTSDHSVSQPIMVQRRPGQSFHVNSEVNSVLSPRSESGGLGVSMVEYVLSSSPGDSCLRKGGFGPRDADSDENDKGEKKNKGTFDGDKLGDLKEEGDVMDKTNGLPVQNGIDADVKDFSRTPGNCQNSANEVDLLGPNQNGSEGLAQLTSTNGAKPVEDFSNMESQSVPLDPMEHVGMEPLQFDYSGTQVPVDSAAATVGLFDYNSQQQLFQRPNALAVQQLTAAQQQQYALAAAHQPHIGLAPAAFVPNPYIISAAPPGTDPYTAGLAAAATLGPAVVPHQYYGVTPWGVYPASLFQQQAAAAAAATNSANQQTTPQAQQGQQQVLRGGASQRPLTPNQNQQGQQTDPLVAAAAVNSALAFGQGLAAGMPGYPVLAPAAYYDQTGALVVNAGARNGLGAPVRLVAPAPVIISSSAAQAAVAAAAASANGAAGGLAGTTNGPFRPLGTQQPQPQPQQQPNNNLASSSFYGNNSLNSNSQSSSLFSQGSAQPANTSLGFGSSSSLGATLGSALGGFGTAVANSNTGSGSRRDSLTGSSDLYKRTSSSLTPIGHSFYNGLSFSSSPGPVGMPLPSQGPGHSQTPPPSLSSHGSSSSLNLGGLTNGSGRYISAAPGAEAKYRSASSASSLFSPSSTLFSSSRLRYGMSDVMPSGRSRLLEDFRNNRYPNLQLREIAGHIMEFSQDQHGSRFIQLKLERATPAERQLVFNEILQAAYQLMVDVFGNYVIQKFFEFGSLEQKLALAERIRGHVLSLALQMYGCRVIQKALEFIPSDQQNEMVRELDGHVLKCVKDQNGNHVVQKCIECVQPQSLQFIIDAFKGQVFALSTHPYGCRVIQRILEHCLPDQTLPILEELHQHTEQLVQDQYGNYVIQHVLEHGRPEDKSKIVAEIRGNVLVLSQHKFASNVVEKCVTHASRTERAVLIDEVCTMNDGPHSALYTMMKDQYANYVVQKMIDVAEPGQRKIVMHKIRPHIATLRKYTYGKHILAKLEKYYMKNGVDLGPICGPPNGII
active: [14] -0.435
inactive: erlotinib -0.025 | [1] 0.051 | [2] 0.06 | [3] -0.028 | [4] 0.02 | [5] -0.052 | [6] -0.033 | [7] 0.01 | [8] 0.013 | IRAK-1-4 Inhibitor I 0.011 | ibrutinib -0.034 | [9] 0.009 | ralimetinib 0.003 | [10] -0.031 | [11] -0.035 | [12] 0.032 | [13] 0.044 | [15] 0.049 | [16] 0.014

PRKCSH isoform 2 (UniProt P14314)
Chain of UniProt P14314 (P14314 whole entry, looked up): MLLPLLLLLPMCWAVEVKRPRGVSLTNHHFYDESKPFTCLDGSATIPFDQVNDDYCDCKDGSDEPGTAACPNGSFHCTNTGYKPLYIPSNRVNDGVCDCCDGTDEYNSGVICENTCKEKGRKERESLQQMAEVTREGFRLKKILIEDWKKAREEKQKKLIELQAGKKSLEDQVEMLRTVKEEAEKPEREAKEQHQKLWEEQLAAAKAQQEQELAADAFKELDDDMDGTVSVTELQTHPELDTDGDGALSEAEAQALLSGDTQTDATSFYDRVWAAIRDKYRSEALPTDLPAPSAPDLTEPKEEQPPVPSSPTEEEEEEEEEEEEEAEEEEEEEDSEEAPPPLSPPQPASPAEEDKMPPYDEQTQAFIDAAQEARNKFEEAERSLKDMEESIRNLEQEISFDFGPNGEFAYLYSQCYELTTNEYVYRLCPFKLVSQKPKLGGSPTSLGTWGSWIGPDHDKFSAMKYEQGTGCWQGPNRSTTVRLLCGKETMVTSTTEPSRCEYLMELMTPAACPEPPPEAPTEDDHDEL
inactive: erlotinib 0.038 | [1] -0.107 | [2] 0.084 | [3] 0.024 | [4] 0.001 | [5] -0.054 | [6] -0.011 | [7] -0.009 | [8] 0.015 | IRAK-1-4 Inhibitor I 0.001 | ibrutinib -0.125 | [9] 0.069 | ralimetinib 0.012 | [10] -0.142 | [11] -0.004 | [12] 0.04 | [13] -0.017 | [14] 0.131 | [15] 0.132 | [16] -0.045

PTPN23 (UniProt Q9H3S7)
inactive: erlotinib 0.017 | [1] -0.029 | [2] 0.016 | [3] -0.01 | [4] -0.023 | [5] 0.008 | [6] -0.028 | [7] -0.013 | [8] -0.003 | IRAK-1-4 Inhibitor I -0.004 | ibrutinib 0.024 | [9] 0.007 | ralimetinib 0.029 | [10] 0.007 | [11] -0.019 | [12] -0.014 | [13] 0.01 | [14] -0.015 | [15] 0.009 | [16] 0.012

PIR (UniProt O00625)
Chain of UniProt O00625 (O00625 whole entry, looked up): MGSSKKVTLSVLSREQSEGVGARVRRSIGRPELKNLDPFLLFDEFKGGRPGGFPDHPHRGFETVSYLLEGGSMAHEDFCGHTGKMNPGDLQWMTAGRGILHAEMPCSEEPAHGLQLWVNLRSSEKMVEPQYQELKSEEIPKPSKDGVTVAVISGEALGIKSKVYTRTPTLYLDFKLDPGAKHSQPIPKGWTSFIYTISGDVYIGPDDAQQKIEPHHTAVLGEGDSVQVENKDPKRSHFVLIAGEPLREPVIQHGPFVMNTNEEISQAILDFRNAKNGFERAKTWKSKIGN
active: [11] 0.254
inactive: erlotinib 0.017 | [1] -0.212 | [2] 0.01 | [3] 0.034 | [4] -0.034 | [5] 0.006 | [6] 0.151 | [7] 0.014 | [8] 0.027 | IRAK-1-4 Inhibitor I -0.02 | ibrutinib 0.029 | [9] -0.01 | ralimetinib -0.017 | [10] 0.019 | [12] -0.034 | [13] 0.007 | [14] -0.003 | [15] 0.232 | [16] -0.022

PSTPIP2 (UniProt Q9H939)
Chain of UniProt Q9H939 (Q9H939 whole entry, looked up): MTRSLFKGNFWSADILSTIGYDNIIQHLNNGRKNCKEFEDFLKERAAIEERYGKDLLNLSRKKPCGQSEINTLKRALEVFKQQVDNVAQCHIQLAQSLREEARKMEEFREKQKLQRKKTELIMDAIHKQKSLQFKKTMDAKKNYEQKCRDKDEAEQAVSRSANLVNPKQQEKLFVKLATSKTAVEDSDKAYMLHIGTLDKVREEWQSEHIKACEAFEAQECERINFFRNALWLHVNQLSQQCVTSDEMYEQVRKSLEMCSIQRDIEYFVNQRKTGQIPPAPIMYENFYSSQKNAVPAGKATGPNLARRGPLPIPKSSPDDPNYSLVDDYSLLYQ
inactive: erlotinib 0.002 | [1] 0.05 | [2] -0.028 | [3] 0.055 | [4] -0.031 | [5] -0.003 | [6] -0.122 | [7] 0.01 | [8] 0.005 | IRAK-1-4 Inhibitor I 0.009 | ibrutinib -0.019 | [9] -0.037 | ralimetinib -0.024 | [10] 0.012 | [11] 0.001 | [12] -0.049 | [13] -0.037 | [14] 0.022 | [15] -0.001 | [16] -0.034

PFDN2 (UniProt Q9UHV9)
Chain of UniProt Q9UHV9 (Q9UHV9 whole entry, looked up): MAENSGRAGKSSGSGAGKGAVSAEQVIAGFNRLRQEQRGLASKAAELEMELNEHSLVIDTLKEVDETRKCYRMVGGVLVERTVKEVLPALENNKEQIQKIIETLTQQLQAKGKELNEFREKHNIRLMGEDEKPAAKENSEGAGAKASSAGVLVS
inactive: erlotinib -0.055 | [1] -0.003 | [2] -0.038 | [3] 0.006 | [4] 0 | [5] -0.027 | [6] 0.071 | [7] 0.043 | [8] -0.026 | IRAK-1-4 Inhibitor I -0.015 | ibrutinib 0.103 | [9] 0.006 | ralimetinib 0.08 | [10] 0.08 | [11] 0.005 | [12] 0.016 | [13] 0.034 | [14] -0.017 | [15] -0.033 | [16] -0.022
